Most compounds without a hit are left out; they make up all but 2.3% or so of the library.
CHRM1 agonist: human M1 muscarinic receptor agonists, primary screen, Fluo-8 calcium fluorescence, CHO-K1 cells, HTS | CHO-K1 hM1, agonist mode; 0% DMSO, 100% acetylcholine EC100 | hit rate 0.33% among 360,000 | activation, % at 3 µM | AID 588814, 2011 | Muscarinic acetylcholine receptor M1 (Homo sapiens), P11229;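 active means activation above the run's mean compound activation plus 3 SD, cut at about 16% in these data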;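 further: peak over basal fluorescence ratio within a 140 s kinetic read after compound addition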
Target sequence (P11229 whole entry, looked up): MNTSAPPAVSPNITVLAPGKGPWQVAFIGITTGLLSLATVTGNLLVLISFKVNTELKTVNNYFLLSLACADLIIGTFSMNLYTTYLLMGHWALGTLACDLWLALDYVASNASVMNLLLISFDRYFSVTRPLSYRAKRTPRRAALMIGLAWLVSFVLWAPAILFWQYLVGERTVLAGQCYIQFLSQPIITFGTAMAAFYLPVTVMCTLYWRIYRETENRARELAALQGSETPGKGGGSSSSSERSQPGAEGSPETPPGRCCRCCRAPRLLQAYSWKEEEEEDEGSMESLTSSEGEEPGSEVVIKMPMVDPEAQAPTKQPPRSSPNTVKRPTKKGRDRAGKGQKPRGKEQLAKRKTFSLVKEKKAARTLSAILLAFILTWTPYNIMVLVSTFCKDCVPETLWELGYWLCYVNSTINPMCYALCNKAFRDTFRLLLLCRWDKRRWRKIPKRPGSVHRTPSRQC
CHO-K1 Ca antag: nonselective inhibitor or artifact in parental CHO-K1 cells; inhibition, % at 3 µM; AID 602250; hit rate 0.6% among 360,000; ATP-induced calcium, Fluo-8 fluorescence;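 active means inhibition above a per-plate cutoff, the plate's mean sample inhibition plus 3 SD, cut at about 24% in these data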;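 further: 0% = DMSO plus EC80 ATP and 100% = DMSO alone without ATP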
CHO-K1 Ca ag: counter-screen for M1 agonists: effect in parental CHO-K1 cells. Fluo-8 calcium fluorescence; scaled to maximal ATP response, vehicle zero. activation, % at 3 µM. hit rate 0.48% among 360,000; in the data active means activation above about 15%;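 further: untransfected CHO-K1 host cells lacking M1 receptor as counterscreen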
M1 antag: human M1 muscarinic receptor antagonists, primary screen, CHO-K1 cells, Fluo-8 calcium fluorescence, 1536-well; Muscarinic acetylcholine receptor M1 (Homo sapiens), P11229; CHO-K1 hM1, ACh EC80 antagonist; inhibition, % at 3 µM; hit rate 1.3% among 360,000; AID 588852, 2011;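 active means percent inhibition above its own plate's cutoff, namely the mean of that plate's compound wells plus 3 SD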;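 further: peak over basal fluorescence ratio during 140 s after agonist addition; 0% = ACh EC80 plus DMSO and 100% = DMSO alone without agonist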
M1 PAM: human M1 muscarinic receptor positive allosteric modulators, primary screen, CHO-K1 cells, Fluo-8 calcium fluorescence, 1536-well | Muscarinic acetylcholine receptor M1 (Homo sapiens), P11229 | CHO-K1 hM1, ACh EC20; 0% = ACh EC20, 100% = maximal ACh | activation, % at 3 µM | hit rate 0.088% among 360,000; in the data active means activation above about 19%, passing the limit was not always enough
M1 PAM parental: nonselective calcium activators in parental CHO-K1 cells, primary screen, counter-screen for M1 PAM project, cell-based, Fluo-8 calcium fluorescence, full deck, 1536-well. ATP EC20; 0% at ATP EC20, 100% at ATP max. activation, % at 3 µM. hit rate 0.02% among 360,000;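 active means activation above the run cutoff, the mean activation of all test compounds plus 3 SD, cut at about 40% in these data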;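 further: peak over basal fluorescence ratio in a 140 s read after ATP addition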
* marks the source's active call; other numbers are inactive results; x = not tested or not shown.

SMILES	CHRM1 agonist	CHO-K1 Ca antag	CHO-K1 Ca ag	M1 antag	M1 PAM	M1 PAM parental
CCc1ccc2oc(C(=O)Nc3nonc3CC)c(C)c2c1	-4	-9	0	-12	-1	0
COc1ccc(NC(=O)c2cc(S(=O)(=O)N3CCCCC3)c[nH]2)c(OC)c1	-4	-4	1	-2	0	3
Cn1ncc(Cl)c(Oc2ccc(Cl)cc2)c1=O	-10	-4	0	3	-4	17
OCC1(CCc2ccccc2)CCN(C/C=C/c2ccccc2)CC1	-8	-12	21*	25	-24	30
Cc1cc2cc(CNC(=O)c3cccc([N+](=O)[O-])c3)ccc2n1C	-7	15	0	-6	3	5
CCN(C1CCCCC1)S(=O)(=O)CCNC(=O)c1ccc(OC)cc1	9	12	1	-13	6	-11
COc1ccc(-n2nnnc2CNC(=O)C2CC(=O)N(c3ccc(F)cc3)C2)cc1 (stereo not drawn)	2	28*	0	-10	10	-16
CCN1/C(=C/C=C/C=C/C=C/c2sc3ccccc3[n+]2CC)Sc2ccccc21	-8	-8	0	0	-2	11
CCOC(=O)C1(CC2CC2)CCN(Cc2ccc(OC)cc2F)CC1	-9	13	3	28*	-25	-12
CN(C)c1ccc(NC(=O)C[n+]2ccccc2)cc1	-12	-13	1	1	3	-8
COC(=O)C1(c2ccccc2)NC(c2cccs2)C2C(=O)N(C)C(=O)C21 (stereo not drawn)	-1	-9	0	0	3	9
CCOC(=O)C1CCN(C(=O)c2cc(COc3ccc(F)cc3F)on2)CC1	1	11	1	8	4	-23
CN(C)c1ccc(CC(=O)N2CCCCC2c2cc(C(=O)Nc3cccc(C#N)c3)no2)cc1 (stereo not drawn)	-3	13	2	12	1	-8
O=C(O)C1CCN(S(=O)(=O)c2ccc3[nH]ccc3c2)CC1	-3	26*	0	20	-7	-14
Cc1ccc(NC(=O)c2cnc(N3CCN(c4ccccn4)CC3)c3ccccc23)c(Br)c1	-5	26*	6	32*	-27	-6
CCc1ccc(NC(=O)C(C)OC(=O)/C=C/c2ccc(O)c(OC)c2)cc1 (stereo not drawn)	34*	-8	25*	-4	-7	-12
COc1ccccc1-n1c(O)c(C=NCc2ccccn2)c2ccccc2c1=O	2	-2	18*	-10	8	13
O=C(NC1(C(F)(F)F)N=C(c2ccccc2)NC1=O)c1ccccc1 (stereo not drawn)	-5	27*	0	-6	4	-13
CCC(C)C(=O)Nc1nnc(SCC(=O)NC(C)(C)C)s1 (stereo not drawn)	-4	-6	0	-9	9	11
c1ccc(Oc2cccc(CN3CCCCC3)c2)cc1	-13	1	0	46*	-32	-7
Cc1ccc2nc(-c3ccc(F)cc3)c(Cc3cccc(Cl)c3)n2c1	-7	32*	-1	14	-6	-9
COc1cccc2c(=O)n(CC(=O)Nc3ccc(F)cc3F)ccc12	-1	11	0	28*	-3	-6
O=C(Nc1ccccc1Cl)c1cc(C2CCCCN2C(=O)c2cccs2)on1 (stereo not drawn)	-6	10	0	-19	5	3
CCOC(=O)C1CCCN(Cc2ccc(OC)c(OCc3ccccc3)c2)C1 (stereo not drawn)	-9	-18	1	-10	5	15
Cc1ccc(NC(=O)COc2ccccc2C(N)=O)cc1S(=O)(=O)N1CCCCCC1	0	27*	15	33*	-15	-22
SMILES	CHRM1 agonist	CHO-K1 Ca antag	CHO-K1 Ca ag	M1 antag	M1 PAM	M1 PAM parental
CC(=O)Nc1ccc(NC(=O)C(C)OC(=O)CCC2CCCC2)cc1 (stereo not drawn)	2	24*	0	-6	7	18
CCCCC(=O)OCC(=O)c1cc(C)n(-c2c(C)n(C)n(-c3ccccc3)c2=O)c1C	-6	-20	0	1	0	21
Cc1nc(Cl)sc1C(=O)Nc1ccc(F)cc1	-4	-9	1	-15	8	12
COc1ccc(NC(C)=O)cc1S(=O)(=O)N1CCN(Cc2cccs2)CC1	6	-11	1	-10	24*	11
CCc1nc2c(OCc3ccc(OC(F)F)cc3)cccn2c1N(C)C(=O)c1ccc(OC)cc1	-8	1	0	0	-13	-8
CC(C)NS(=O)(=O)c1ccc(CCC(=O)N2CCCC2)cc1	-3	24*	-1	1	8	-16
CC1CCCN(S(=O)(=O)c2ccc(NC(=O)CNC3CCCC3)cc2)C1 (stereo not drawn)	-12	-23	4	-7	-2	22
COc1cc(Br)cc(CN2CCN(C/C=C/c3ccccc3)CC2)c1O	-13	-24	4	96*	-32	21
CC(=O)c1ccc(S(=O)(=O)Nc2c(C)nn(C)c2C)cc1	2	2	0	-8	7	3
O=C1NC[C@H](CCCCN2C[C@H](Cc3ccccc3)N(CC3CCCCC3)C(=O)C2=O)N(CCC2CCCCC2)C1=O	x	-18	1	x	x	16
FC(F)(F)Oc1ccc(Nc2nc(N3CCOCC3)nc(N3CCOCC3)n2)cc1	-4	7	0	-1	3	-10
NC(=O)c1ccc[n+]([C@H]2O[C@@H](COP(=O)([O-])OP(=O)(O)OC[C@H]3O[C@@H](n4cnc5c(N)ncnc54)[C@H](O)[C@@H]3O)[C@H](O)[C@@H]2O)c1	27*	10	27*	-9	-4	6
Cc1ccc(C(=O)NC(=S)NNC(=O)c2ccccc2)cc1	36*	35*	20*	5	-10	-32
O=C(Cn1c2ccccc2c(=O)c2ccccc21)Nc1ccccc1F	-7	0	0	-5	2	6
CCOC(=O)c1[nH]c2ccc(F)cc2c1NC(=O)Nc1ccccc1OC	-5	-1	16*	-10	5	10
O=C(CSc1nnc(NC(=O)c2c(F)cccc2F)s1)NC1CCCC1	-2	-6	0	8	-7	-19
CCn1c(COc2ccc(C)cc2)nnc1SCc1ccc(C#N)cc1	-8	-26	0	-2	1	8
CCCCn1c(N)c(N(CCC(C)C)C(=O)Cc2ccc(S(=O)(=O)N3CCOCC3)s2)c(=O)[nH]c1=O	-3	2	0	-6	5	-5
CCc1ccc(Nc2n[n+](-c3ccccc3)c(-c3ccc(N(CC)CC)cc3)s2)cc1	9	18	14	39*	-13	6

Assay outcomes from PubChem.
